Test results: PubChem BioAssay (NCATS)
Records with an inconclusive call do not appear. Where a call stands in place of a potency, no number is given. A number with no mark means an inactive call. The source made the active and inactive calls. Calls come from the whole dose curve; as a rule, active = well fitted curve in the direction sought with a large enough effect; inconclusive = small, poorly fitted or top-dose-only effect, or another doubt; inactive = no such curve, though single readings can be large; an effect the other way counts as inactive or inconclusive.

Experiments:
[1] = OV-KATE Cancer Cell Toxicity qHTS against the NCATS CANVASS Library (AID 1347345)
In short: (§1)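 Toxicity is measured over 72 h of compound exposure at 37 degrees C under 5% CO2. Each well holds 1000 cells, pre-incubated for 4 hours before dosing across an 11-point range. CellTiter-Glo luminescence gives viability.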

[2] = HPAF-II Cancer Cell Toxicity qHTS against the NCATS CANVASS Library (AID 1347346); note: nearly all actives have a fitted effect of over 55% in size
In short: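 Cytotoxicity in HPAF-II pancreatic cancer cells: 72 h treatment across 11 concentrations, ATP-based CellTiter-Glo luminescence endpoint.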

[3] = UWB1.289 Cancer Cell Toxicity qHTS against the NCATS CANVASS Library (AID 1347347); conditions: outcome: dose series up to 38.3 µM; note: nearly all actives have a fitted effect of over 60% in size
In short: as §1

[4] = OV-SAHO Cancer Cell Toxicity qHTS against the NCATS CANVASS Library (AID 1347348); note: nearly all actives have a fitted effect of over 55% in size
In short: as §1

[5] = Panc-1005 Cancer Cell Toxicity qHTS against the NCATS CANVASS Library (AID 1347349); note: nearly all actives have a fitted effect of over 60% in size
In short: as §1

[6] = SW1088 Cancer Cell Toxicity qHTS against the NCATS CANVASS Library (AID 1347350); conditions: outcome: dose series up to 76 µM; note: nearly all actives have a fitted effect of over 75% in size
Source text: Natural products and their derivatives continue to be wellsprings of nascent therapeutic potential. However, many laboratories have limited resources for biological evaluation, leaving their previously isolated or synthesized compounds largely or completely untested. To address this issue, the Canvass library of natural products was assembled (https://tripod.nih.gov/canvass), in collaboration with academic and industry researchers, for quantitative high-throughput screening (qHTS) across a diverse set of cell-based and biochemical assays. The pure (>85% purity by liquid chromatography/mass spectrometry [LC/MS]) Canvass library of 346 natural products were submitted by 45 academic laboratories and companies around the world. […] The library was formatted into 1536-well plates and evaluated in 50 qHTS (in an 11-pnt concentration series) bioassays with broad scope of disease-relevant mechanisms. The resulting data set from 50 different assays was then systematically analyzed to identify overall trends and specific natural products with interesting biological activities. […]
Cancer Cell Toxicity protocol for cell lines COV-362, OV-KATE, OV-SAHO, UWB1.289, UWB1.289-WTBRCA1, HEK-293, HPAF-II, Panc-1005, SW1088, or U-118MG. […] Luminescence signal was acquired via the ViewLux plate reader (PerkinElmer) using a clear filter, 2 second exposure and 2x binning settings.

[7] = U-118MG Cancer Cell Toxicity qHTS against the NCATS CANVASS Library (AID 1347351)
In short: as §1

[8] = COV-362 Cancer Cell Toxicity qHTS against the NCATS CANVASS Library (AID 1347352)
In short: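 qHTS cytotoxicity: compounds tested in 11 concentrations on 1000 seeded cells per well over 72 h; bortezomib served as control; signal from CellTiter-Glo luminescence.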

[9] = A2780 Cisplatin Sensitive Ovarian Cancer Cell Toxicity qHTS against the NCATS CANVASS Library (AID 1347353); conditions: A2780 ovarian cancer viability, ATPLite luminescence, 72 h; at 91.4 µM (top of the series) unless noted; note: nearly all actives have a fitted effect of over 60% in size
In short: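 Seventy-two-hour exposure of cisplatin-sensitive A2780 ovarian cells to an 11-concentration qHTS series; cytotoxicity is inferred from loss of ATPLite luminescence. Bortezomib titration served as positive control.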

[10] = Tertiary RLuc qRT-PCR qHTS assay for Zika virus inhibitors (AID 1347169); note: nearly all actives have a fitted effect of over 55% in size; note: potency is the fitted concentration of half-maximal effect; for activity change, negative = inhibition: top concentration of the series differs between compounds
In short: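 Vero, 1,000 cells/well, o/n 37 C; cpd pinned in DMSO; ZIKV-RLuc Cambodian, MOI 1-2, 48-72 h 37 C; live-cell RLuc substrate, lum read at 1-1.5 h.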

CC(=O)NCCc1c[nH]c2ccc(O)cc12
outcome [1]: inactive | outcome [2]: inactive | outcome [3]: inactive | outcome [4]: inactive | outcome [5]: inactive | outcome [6]: inactive | outcome [7]: inactive | outcome [8]: inactive | outcome [9]: inactive [at 46.1 µM]

O=C(O)Cc1c[nH]c2ccc(O)cc12
outcome [1]: inactive | outcome [2]: inactive | outcome [3]: inactive | outcome [4]: inactive | outcome [5]: inactive | outcome [6]: inactive | outcome [7]: inactive | outcome [8]: inactive | outcome [9]: inactive

COc1ccccc1N1CCN(CCCNc2c(C)c(=O)n(C)c(=O)n2C)CC1
Potency [10]: inactive

O=c1[nH]c(=S)[nH]c(-c2ccccc2)c1Cc1c(O)ccc2ccccc12
Potency [10]: inactive

Cc1cccc(C(=O)NCN2CCN(c3ccccc3C#N)CC2)c1
Potency [10]: inactive

Cn1c(=O)c2[nH]c(-c3ccc(S(=O)(=O)O)cc3)nc2n(C)c1=O
Potency [10]: inactive

COc1cc2c(CCNC(C)=O)c[nH]c2cc1O
Potency [10]: inactive

Cc1nc(N=Nc2cc(S(=O)(=O)O)c3cc([N+](=O)[O-])cc(S(=O)(=O)O)c3c2)c(COP(=O)(O)O)c(C=O)c1O
Potency [10]: inactive

Cc1nc(N=Nc2ccc(S(=O)(=O)O)cc2S(=O)(=O)O)c(COP(=O)(O)O)c(C=O)c1O
activity change, negative = inhibition [10]: 33.6% [at 5.25 µM]

Cn1cc(C(F)(F)F)nc1-c1ccc(OCC(O)CNCCOc2ccc(O)c(C(N)=O)c2)cc1 (stereo not drawn)
Potency [10]: inactive

Nc1ccc(-c2ccc3ccccc3n2)cc1
Potency [10]: inactive

C=CCN1CCc2c(cc(O)c(O)c2Br)[C@@H](c2ccccc2)C1
Potency [10]: 11.7 µM (active)
